Compound activity from PubChem BioAssay.
The list is not random: actives were taken first. Their share in the collection is about 17%.
TDP1 inh: blocks human tyrosyl-DNA phosphodiesterase 1; Q9NUW8; recombinant TDP1, AlphaScreen DNA substrate cleavage; Potency, µM (highest dose often 130 µM), without a hit: at the highest dose activity change, negative = inhibition, usual class: inhibitors; 350,000 tested, 0.28% active; AID 485290; note: % is set by controls: 0 for no effect and ±100 for the full control effect; nearly all actives have a fitted effect of over 40% in size
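Compounds were preincubated with Tdp1 (1 nM final) for 15 min at room temperature before substrate (15 nM final) started a 5 min reaction; beads (10 ug/ml final) were then added for 10 min before AlphaScreen detection.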
ClpP mod: qHTS Assay for Activators of ClpP; 340,000 tested, 1.9% active; Potency, µM (doses to about 57.5 µM), for the others: at the top dose activity change, negative = active; AID 651965, 2013; ATP-dependent Clp protease proteolytic subunit (Bacillus subtilis (strain 168)), P80244; purified B. subtilis ClpP, FRET peptide cleavage, 20 min; active = well fitted falling curve with a large enough effect; inconclusive = small, poorly fitted or top-dose-only effect; inactive = no such curve, though single readings can be large or run the other way; note: the source files actives as falling curves though it sought activators and does not explain the sign; nearly all actives have a fitted effect of over 65% in size
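Purified B. subtilis ClpP, 10 microg/mL final in Tris/HCl pH8 with KCl, BSA, glycerol and Tween-20, cleaved an Abz/nitrotyrosine-quenched decapeptide. Fluorescence (ex 320, em 430) was read at 0 and 20 min at room temperature. Delta was normalized to 5.8 microM ADEP and DMSO/no-enzyme controls.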
TDP1 cell CPT: DT40-hTDP1 cell growth loss with CPT | 420,000 tested, 12% active | AID 686979 | Potency, µM (highest dose often 46.2 µM), without a hit: top-dose activity change, negative = growth inhibition, actives largely listed as inhibitors | chicken DT40 Tdp1-/-;hTDP1 cells + 20 nM CPT, ATP luminescence, 48 h; note: % is set by controls: 0 for no effect and ±100 for the full control effect; nearly all actives have a fitted effect of over 55% in size
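Chicken DT40 Tdp1-/- cells complemented with human TDP1, 400 cells/well, exposed to compounds plus 20 nM camptothecin for at least 48 h at 37 C; viability read as ATP content by CellTiter-Glo luminescence.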
TDP1 cell noCPT: qHTS for Inhibitors of human tyrosyl-DNA phosphodiesterase 1 (TDP1): qHTS in cells in absence of CPT. DT40 Tdp1-/- hTDP1 cells, no CPT, ATP luminescence, 48 h. Potency, µM (doses to about 46.2 µM), inactives show at the highest dose activity change, negative = growth inhibition, actives largely listed as inhibitors. 420,000 tested, 15% active. AID 686978, 2013; note: % is set by controls: 0 for no effect and ±100 for the full control effect; nearly all actives have a fitted effect of over 55% in size
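Camptothecin absent (DMSO only). Human TDP1-complemented DT40 knockout cells, 400 cells/well, 37 °C for minimum 48 hr; ATP measured via CellTiter-Glo, 30 min dark incubation, luminescence.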
Numbers without * were called inactive; ? = inconclusive; · = not tested or not shown; [ ] = another dose, or the depositor's remark. Unless noted, calls come from the whole dose curve; as a rule, active = well fitted curve in the direction sought with a large enough effect; inconclusive = small, poorly fitted or top-dose-only effect, or another doubt; inactive = no such curve, though single readings can be large; an effect the other way counts as inactive or inconclusive. Potency is the fitted concentration of half-maximal effect.

SMILES | TDP1 inh | ClpP mod | TDP1 cell CPT | TDP1 cell noCPT
FC(F)(F)c1nc2ccccc2c2nc3ccccc3n12 | 4% | · | 1% | -7%
COc1ccc(C(NC(=O)C2CCN(CCOc3ccc(Cl)cc3Cl)CC2)c2ccccc2C)cn1 (configuration not stated) | · | -1% | ? | ?
Cc1cc(-c2ccco2)c(C#N)c2nc3ccccc3n12 | -4% | ? | 15µM* | 18µM*
COc1ccc(-c2nc(CSCC(=O)N3CCN(c4cc(Cl)ccc4C)CC3)c(C)o2)cc1 | 7% | ? | 13µM* | 16µM*
CC[C@H](C)[C@@H](CNC)NC[C@@H](Cc1ccc(O)cc1)NCC(C)(C)C | · | 0% | ? | -29%
CCc1ccc(C(=O)c2cn(CC(=O)Nc3ccc4c(c3)OCO4)c3ccc(F)cc3c2=O)cc1 | 4% | -2% | -25% | ?
COc1cc(NC(=O)c2c(OC)cccc2OC)ccc1NC(=O)c1cc2ccccc2o1 | · | · | 10µM* | ?
CN(Cc1ccco1)S(=O)(=O)c1nnc(NC(=O)c2cccc(Cl)c2)s1 | 4% | -5% | ? | ?
O=S1(=O)CCC(NC(=S)NC2CCS(=O)(=O)C2)C1 (configuration not stated) | -2% | 1% | 35% | -7%
O=C(N/N=C/c1ccccc1Cl)c1[nH]c2ccc(Br)cc2c1-c1ccccc1 | 1% | · | 1.3µM* | 0.65µM*
CCC[C@H]1CN(c2ccc(OC)cc2)C(=O)[C@@H]1CC(=O)NC | · | 0% | 1% | -1%
COc1ccc(C(=O)O)cc1S(=O)(=O)Nc1ccccc1-c1ccccc1 | · | · | -10% | 0%
COC(=O)c1ccccc1NC(=S)N(Cc1ccc2c(c1)OCO2)Cc1cc2cc(C)ccc2[nH]c1=O | -1% | -4% | 21µM* | ?
O=c1cc(CN2CCN(Cc3ccccc3)CC2)c2ccc(O)c(O)c2o1 | · | 2% | 10µM* | 15µM*
Cn1nc(-c2ccccc2)c(CSc2ccccc2Cl)c1Cl | 2% | -2% | ? | 10µM*
Cc1ccc(C)c(C(=O)Nc2cc(C)nn2-c2nc(C)cc(C)n2)c1 | 6% | ? | 3.3µM* | 5.2µM*
O=C(O)c1nc(-c2ccccc2)c(C(=O)NC2CC2)[nH]1 | · | 1% | -3% | 7%
Cc1ccc(-c2cnc(C3CC3)o2)cc1S(=O)(=O)Nc1cccc(C#N)c1 | 1% | -3% | 5.8µM* | 5.8µM*
COc1ccc(CNC(=O)COC(=O)c2ccc(S(=O)(=O)NCc3ccco3)cc2)cc1 | 18µM* | 1% | -18% | 7%
NC(=S)NNc1ccc(Cl)c(Cl)c1 | 9% | -1% | ? | ?
Cc1ccc2cc(C#N)c(N3CCCN(S(=O)(=O)c4ccc(F)cc4)CC3)nc2c1 | · | ? | ? | 15µM*
NC(=O)c1ccc[n+](Cc2ccccc2)c1 | 5% | 2% | -5% | -2%
CC[C@]12c3[nH]c4ccccc4c3CCN1C(=O)C(CC(=O)NC/C=C(\C)CCC=C(C)C)C[C@@H]2C(=O)N1CCN(C(=O)c2ccco2)CC1 (some centres not stated) | 5% | -1% | 16µM* | ?
O=[N+]([O-])c1ccc(O)c(N=Cc2sc3ccccc3c2O)c1 | 5% | -9% | 21µM* | 12µM*
COc1cccc2c1OC[C@@H](CO)[C@H]2N(C)C(=O)Nc1ccc(Cl)cc1Cl | 2% | 1% | 13µM* | 10µM*
SMILES | TDP1 inh | ClpP mod | TDP1 cell CPT | TDP1 cell noCPT
O=C(COc1ccccc1F)Nc1ccccc1OCc1cc(=O)n2ccccc2n1 | 0% | 0% | 13% | -16%
CN1CCN(S(=O)(=O)c2ccc(NC(=O)c3ccc(F)cc3Cl)cc2)CC1 | 2% | 0% | -2% | -1%
COc1ccccc1CNC(=O)CCCn1c(=O)c2ccccc2n(Cc2ccc(C)cc2)c1=O | 1% | -3% | ? | ?
COc1cc(/C=C2\C=Cc3ccccc32)ccc1N(C)C | · | 2% | ? | ?
Cc1cccc(N2CCN(C(=O)C3CCN(c4ncnc5c4nc4n5CCCCC4)CC3)CC2C)c1 (configuration not stated) | 7% | 1% | 6.5µM* | 4.6µM*
COc1cc(C2c3c(-c4ccccc4O)n[nH]c3C(=O)N2CCO)ccc1OCc1ccccc1 (configuration not stated) | 1% | 1% | -28% | 26µM*
O=C(Nc1ccc(Cl)c(Cl)c1)c1ccncc1 | 5% | -1% | -20% | ?
CCNC(=O)c1sc2ncnc(NCCCN3CCOCC3)c2c1C | · | · | 13%[9.04 µM] | -14%
Cc1ccccc1C(=O)NCC(c1ccc(N(C)C)cc1)N1CCCC1 (configuration not stated) | 6% | -2% | -2% | -16%
Cc1cc(C)c2c(-n3cccc3)c(C(=O)O)sc2n1 | 3% | 1% | -9% | -16%
O=C(NCc1ccccc1)C(=O)NCC(c1ccco1)S(=O)(=O)c1ccccc1 (configuration not stated) | -5% | 1% | -5% | -20%
Cc1nc(NCCCN2CCOCC2)c2cnn(-c3ccccc3)c2n1 | · | · | -29% | -13%
COCCn1c(SCC(=O)NC(C)c2ccc(F)cc2)nc2ccccc21 (configuration not stated) | 11% | · | -9% | -20%
CCOC(=O)N1CCC(N(CCN(C)C)C(=S)Nc2ccc(F)c(Cl)c2)CC1 | 3% | -3% | -3% | 8%
O=C1NC[C@H](Cc2ccccc2)N(C[C@H]2CCCN2C[C@H](Cc2ccccc2)N2C[C@H](Cc3ccccc3)N(CC3CCCCC3)C(=O)C2=O)C1=O | · | 0% | 21µM* | ?
CCOC(=O)/C=c1\s/c(=C\c2ccc(C)cc2)c(=O)n1CC(=O)NCc1ccco1 | 0% | 1% | 16µM* | ?
CC(C)CCNC(=O)c1ccc2c(c1)N(Cc1cccc(Cl)c1)C(=O)c1ccccc1S2 | 0% | 1% | ? | 21µM*
Cc1c2cnn(-c3ccccc3)c(=O)c2c(C)n1CCCC(=O)Nc1ccc(F)cc1F | 5% | -4% | ? | 16µM*
